A selection: hits, their analogues and other compounds. The true share with any hit is near 3.4%.
PP5 inh: PP5 phosphatase inhibitors, primary screen, biochemical, fluorescence; purified PP5c, OMFP substrate fluorescence; Serine/threonine-protein phosphatase 5 (Homo sapiens), P53041; hit rate 0.18% among 320,000; AID 1987, 2009; inhibition, % at 6.7 µM;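 active = inhibition above the campaign's mean inhibition across all tested compounds plus 3 SD, cut at about 9.5% in these data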;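 also: 0% = DMSO only and 100% = 100 µM cantharidin control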
PAFAH1B3 FP inh: PAFAH1B3 enzyme inhibitors, primary screen, biochemical, fluorescence polarization, human; AID 492972, 2010; inhibition, % at 3.39 µM; recombinant PAFAH1B3, FP-rhodamine probe; hit rate 0.28% among 340,000; Platelet-activating factor acetylhydrolase IB subunit alpha1 (Homo sapiens), Q15102;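 active = inhibition above the screen-wide average of all tested compounds plus 3 SD, cut at about 25% in these data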;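 also: 0% = enzyme with DMSO only and 100% = wells lacking PAFAH1B3 protein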
Target sequence (Q15102 whole entry, looked up): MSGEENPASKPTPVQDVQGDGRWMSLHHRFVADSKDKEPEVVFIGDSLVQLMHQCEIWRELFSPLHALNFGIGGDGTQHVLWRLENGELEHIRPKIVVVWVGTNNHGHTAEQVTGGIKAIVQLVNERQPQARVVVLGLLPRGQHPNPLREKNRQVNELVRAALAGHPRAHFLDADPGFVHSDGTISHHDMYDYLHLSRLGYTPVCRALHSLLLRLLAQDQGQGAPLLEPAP
pPAFAH FP inh: pPAFAH enzyme inhibitors, primary screen, biochemical, fluorescence polarization, human; Platelet-activating factor acetylhydrolase (Homo sapiens), Q13093; recombinant pPAFAH, FP-rhodamine probe fluorescence polarization; inhibition, % at 3.39 µM; hit rate 1.5% among 330,000; AID 463082, 2010;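 active = inhibition above the mean inhibition across the screen plus 3 SD, cut at about 25% in these data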;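 also: inhibitors block binding of the rhodamine activity-based probe so polarization drops; 0% = enzyme with DMSO and 100% = wells lacking pPAFAH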
PAFAH2 FP inh: PAFAH2 enzyme inhibitors, primary screen, biochemical, fluorescence polarization, human | AID 492956, 2010 | hit rate 0.99% among 340,000 | Platelet-activating factor acetylhydrolase 2, cytoplasmic (Homo sapiens), Q99487 | inhibition, % at 3.39 µM | recombinant PAFAH2, FP-rhodamine activity probe;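 active = inhibition above the mean over all tested compounds plus 3 SD, cut at about 30% in these data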;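 also: inhibitors block probe labeling of enzyme so polarization drops; 0% = enzyme with DMSO and 100% = wells lacking PAFAH2 protein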
PAFAH1B2 inh: PAFAH1B2 enzyme inhibitors, primary screen, biochemical, fluorescence polarization, human; recombinant PAFAH1B2, FP-rhodamine activity probe; inhibition, % at 3.39 µM; AID 492953, 2010; Platelet-activating factor acetylhydrolase IB subunit alpha2 (Homo sapiens), P68402; hit rate 1.2% among 340,000;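 active = inhibition above the mean of all tested compounds plus 3 SD, cut at about 24% in these data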;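 also: 0% = enzyme with DMSO and 100% = wells lacking PAFAH1B2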
PP1 inh: PP1-alpha phosphatase inhibitors, primary screen, counter-screen for PP5 inhibitor project, biochemical, fluorescence, OMFP substrate, single point; hit rate 0.9% among 320,000; AID 2235, 2010; purified PP1alpha; inhibition, % at 6.7 µM; Serine/threonine-protein phosphatase PP1-alpha catalytic subunit (Homo sapiens), P62136;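 active = inhibition above the mean inhibition of all tested compounds plus 3 SD, computed separately for each screening campaign, cut at about 15% in these data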
Target sequence (P62136 whole entry, looked up): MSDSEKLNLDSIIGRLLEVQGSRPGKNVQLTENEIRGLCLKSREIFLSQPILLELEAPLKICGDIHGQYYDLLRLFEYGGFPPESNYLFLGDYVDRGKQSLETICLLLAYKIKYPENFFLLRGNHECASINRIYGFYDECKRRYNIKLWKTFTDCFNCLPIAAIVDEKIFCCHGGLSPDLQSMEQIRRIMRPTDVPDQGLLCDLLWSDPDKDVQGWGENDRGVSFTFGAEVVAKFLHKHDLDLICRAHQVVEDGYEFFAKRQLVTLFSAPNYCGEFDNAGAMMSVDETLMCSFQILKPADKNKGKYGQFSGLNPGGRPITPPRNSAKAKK
PP1 inh confirm: PP1 phosphatase inhibitors, confirmation, biochemical, fluorescence, OMFP substrate, triplicate; purified PP1alpha; inhibition, % at 6.7 µM; shares compounds with PP1 inh; hit rate 52% among 1,900;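 active = mean PP1 inhibition above a set limit taken from the earlier primary screen, cut at about 15% in these data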
PP5 inh counter: PP5 phosphatase inhibition by PP1 hits, confirmation, counter-screen for PP1 inhibitor project, biochemical, fluorescence, triplicate; inhibition, % at 6.7 µM; AID 2360, 2010; hit rate 4% among 1,900; purified PP5c, OMFP fluorescence; shares compounds with PP1 inh;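 active = mean PP5 inhibition over triplicate wells above about 9.5% taken from the earlier PP1 screen, limit read from the data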
Numbers without * were called inactive; x = no result shown.

SMILES | PP5 inh | PAFAH1B3 FP inh | pPAFAH FP inh | PAFAH2 FP inh | PAFAH1B2 inh | PP1 inh | PP1 inh confirm | PP5 inh counter
COc1cccc(/C=N/Nc2cc(-n3nc(C)cc3-c3ccccc3)ncn2)c1O | 3 | 7 | 19 | 1 | 2 | 21* | 32* | -1
COc1ccc(S(=O)(=O)N2CCCCCC2)cc1NC(=O)CN1C(=O)NC(C)(c2ccc(C)cc2)C1=O (stereo not drawn) | 1 | 9 | 13 | -2 | -3 | 1 | x | x
Cc1ccccc1-n1c(SCC(=O)N/N=C/c2c(C)nn(-c3ccccc3)c2C)nc2ccccc2c1=O | 3 | -11 | -9 | -28 | -6 | 18* | 9 | 3
N#Cc1ccsc1NC(=O)COC(=O)C1=NNC(=O)CC1 | 1 | 14 | 12 | 9 | 6 | 19* | 7 | -4
O=C(N/N=C/c1ccoc1)c1ccccc1Br | x | 6 | x | 1 | 0 | x | x | x
CCC(C)n1c(S(=O)(=O)O)nc2ccccc21 (stereo not drawn) | 1 | 7 | 3 | -9 | 6 | 2 | x | x
Cc1ccc(S(=O)(=O)N(C)C)cc1NC(=O)COC(=O)/C=C/c1ccc(F)cc1 | 0 | 0 | 1 | 15 | 4 | -7 | x | x
Cc1cccc(NC(=O)CN2C(=O)N/C(=C/c3cc(C)n(-c4ccncc4)c3C)C2=O)c1 | 0 | -12 | 12 | -4 | -11 | 19* | 14 | -2
Cc1c(CCOC(=O)C23CC4(C)CC(C)(CC(C)(C4)C2)C3)sc[n+]1CC(=O)c1ccccc1 | 4 | 8 | 9 | 0 | 1 | 21* | -1 | 5
O=C(N=Nc1c(O)[nH]c2ccccc12)c1ccccc1NS(=O)(=O)c1cccs1 | 5 | 3 | 9 | 11 | -4 | -1 | x | x
COc1ccc(C2C(C(=O)c3ccco3)=C(O)C(=O)N2CCc2ccccc2)cc1OC (stereo not drawn) | 1 | -3 | 0 | 1 | 10 | 30* | 29* | -2
COc1ccc2cc3c(N)nn(C(=O)Cc4c[nH]c5ccccc45)c3nc2c1 | 5 | -1 | 6 | 3 | 3 | 19* | 17* | 4
CC(C)(C)OC(=O)C[C@@H]1C/C=C\C[C@@H](CC(=O)N(CCO)Cc2ccccc2)C(=O)NCCOC1=O | x | 3 | 3 | -7 | -1 | x | x | x
O=C(C1=C(O)C(=O)N(CCN2CCOCC2)C1c1ccc(Br)cc1)c1cc2ccccc2o1 (stereo not drawn) | 3 | -3 | 8 | 18 | 5 | 23* | 12 | 3
CC(C)(C)NC(=O)C12CC3CC(CC(Cl)(C3)C1)C2 | 0 | 1 | 4 | -1 | 17 | -4 | x | x
O=C(c1cc(-c2ccc(Br)cc2)nc2ccccc12)N1CCC1 | 0 | -4 | 3 | 2 | 0 | 20* | -23 | -4
C=CCNC(=O)c1onc(CSc2ccc(F)c(F)c2)c1C(=O)O | 1 | 6 | 5 | 20 | 10 | 0 | x | x
COc1ccc(/C=C(/NC(=O)c2ccccc2)C(=O)N/N=C/c2ccncc2)cc1 | 0 | -1 | 2 | 0 | 2 | -1 | x | x
Cc1cccc(C)c1NC(=O)CNC(=O)c1ccc(NS(=O)(=O)c2ccc3[nH]c(=O)[nH]c3c2)cc1 | -1 | 4 | -1 | 3 | 3 | 93* | 0 | -3
COc1cccc2cc(/C(C)=N/Nc3nc(-c4cc(C)ccc4C)cs3)c(=O)oc12 | 1 | 3 | 18 | 0 | 4 | 20* | 19* | 1
Cc1cccc(NC(=O)CNC(=O)c2ccccc2Cl)n1 | 3 | 2 | 4 | 7 | -6 | -3 | x | x
CC(C)n1c(SCC(=O)Nc2nc3ccccc3s2)nc2c1c(=O)n(C)c(=O)n2C | 1 | 10 | 1 | -20 | 2 | -1 | x | x
CCOC(=O)N1CCN(S(=O)(=O)c2ccc3c(c2)CC(C)N3C(=O)C2CC2)CC1 (stereo not drawn) | 2 | 4 | 3 | 2 | 1 | 3 | x | x
C[C@H](CO)N1C[C@H](C)[C@@H](CN(C)C(=O)NC2CCCCC2)Oc2c(NC(=O)Nc3ccc4c(c3)OCO4)cccc2C1=O | x | 15 | 1 | 7 | 1 | x | x | x
O=S1(=O)CCOC[C@H](Cc2ccccc2)N1Cc1cccc(F)c1 | 0 | 3 | 3 | 3 | 5 | -2 | x | x
SMILES | PP5 inh | PAFAH1B3 FP inh | pPAFAH FP inh | PAFAH2 FP inh | PAFAH1B2 inh | PP1 inh | PP1 inh confirm | PP5 inh counter
O=C(N/N=C/c1cccc2ccccc12)c1cc2ccccc2o1 | x | -1 | x | -13 | -9 | x | x | x
O=C(Nc1nc(-c2ccccn2)cs1)c1ccc(Cl)s1 | 6 | 9 | 9 | -3 | 3 | 31* | 29* | 4
C[C@@H]1C[C@H]2[C@@H]3CCC4=CC(=O)C=C[C@]4(C)[C@@]3(Cl)[C@@H](O)C[C@]2(C)[C@@]1(OC(=O)c1ccco1)C(=O)CCl | 3 | -15 | -6 | -28 | -9 | 23* | 27* | -6
COC(=O)[C@H](Cc1ccccc1)NC(=O)[C@@H](N)CC(=O)O | 0 | 8 | 3 | 3 | 3 | 0 | x | x
N#Cc1ccc(C23CC4(C2)[C@H](CN(Cc2cccnc2)[C@@H]4c2ccccc2)C3c2ccccc2)cc1 (stereo partly drawn) | 2 | 1 | 9 | -3 | 0 | 20* | 17* | -2
CCOC(=O)C1(Cc2cccc(Cl)c2)CCCN(C(=O)CN2C(=O)CSC2=O)C1 (stereo not drawn) | 1 | 1 | 3 | 0 | 4 | 19* | -3 | -5
CN(CC(=O)Nc1ccc(F)cc1)C(=O)c1cc(-c2cccs2)nn1-c1ccccc1 | x | 0 | x | 6 | 4 | x | x | x
COc1ccc(Cl)cc1C(=O)Nc1cccc(-c2ccc3nncn3n2)c1 | 1 | 1 | 10 | 19 | 4 | 51* | 45* | 0
COc1ccc(CNC(=S)Nc2cc(OC)ccc2OC)cc1 | 2 | 0 | 5 | -2 | 1 | 63* | -3 | -5
C=CCNC(=S)N1CCN(S(=O)(=O)c2ccc(C)cc2)CC1 | 0 | 3 | -6 | -12 | 6 | 2 | x | x
O=S(=O)(N/N=C\C=C\c1ccccc1)c1ccc(Br)cc1 | 2 | 7 | 6 | 3 | 1 | -4 | x | x
CC(=O)Cn1ncc(N2CCOCC2)cc1=O | 1 | 4 | 10 | -1 | -5 | -3 | x | x
COCC(=O)Nc1ccccc1C#N | -2 | -1 | 0 | -7 | -1 | 0 | x | x
O=C(COC(=O)c1cc(S(=O)(=O)N2CCOCC2)ccc1F)NCc1ccco1 | -1 | -1 | 9 | -6 | 2 | 1 | x | x

Compound activity: PubChem, The Scripps Research Institute Molecular Screening Center
